PubChem BioAssay (NCATS)
Results filed as inconclusive are left out. The source made the active and inactive calls. The call rests on the fitted dose curve; in most records, active means well fitted inhibition curve with a large enough effect; inconclusive means small, poorly fitted or top-dose-only effect; inactive means flat fitted curve, though single readings scatter.

Tests used:
Assay in all cases: Cytotoxic Profiling of Annotated Libraries Using Quantitative High-Throughput Screening (AID 1296008); further: nearly all actives have a fitted effect of over 60% in size
Conditions in all cases: Five cell lines viability, CellTiter-Glo ATP luminescence, 48-72 h; max response: hits give low values
CRL-7250 = system: CRL-7250
Outline: (§1)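 Cytotoxicity was measured as CellTiter-Glo ATP luminescence, read after 10 min at room temperature. Compound treatment of the cells lasted 48 or 72 hr at 37 degrees Celsius in a qHTS format.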

HEK293 = system: HEK293
Outline: as §1

HaCat = system: HaCat
Outline: as §1

KB-3-1 = system: KB-3-1
Outline: as §1

NIH3T3 = system: NIH3T3
Outline: as §1

Measured: max response
On the % scale 0 is the no-effect control and ±100 the full control effect.

COc1cc2c(cc1OC)N1C(=O)C[C@@]34C=CC[N@+]5([O-])CC[C@H]2[C@H](CC3)[C@@]145
inactive: CRL-7250 -5.36% | HEK293 -9.63% | HaCat -4.24% | KB-3-1 1.95% | NIH3T3

COc1cc2c(cc1O)CC(O)(CO)C(CO)C2c1ccc(OC2OC(CO)C(O)C(O)C2O)c(OC)c1 (stereo not given)
inactive: CRL-7250 | HEK293 -0.898% | HaCat | KB-3-1 | NIH3T3

COC(=O)c1c(CC=C(C)C)c(OC2OC(CO)C(O)C(O)C2O)c2ccccc2c1OC1OC(CO)C(O)C(O)C1O (stereo not given)
inactive: CRL-7250 | HEK293 -10.1% | HaCat | KB-3-1 | NIH3T3

CC1=CCC[C@@H]2[C@](CCc3ccoc3)(C(=O)O)[C@H](C)CC[C@@]12C
inactive: CRL-7250 -2.77% | HEK293 -3.43% | HaCat -10.6% | KB-3-1 8.82% | NIH3T3

C=C(CCO)C(=O)OCC1OCC(OC(=O)C(=C)CCO[C@@H]2O[C@H](COC(=O)C(=C)CCO[C@@H]3O[C@H](CO)[C@@H](O)[C@H](O)[C@H]3O)[C@@H](O)[C@H](O)[C@H]2O)C(O)C1O (stereo not given in full)
inactive: CRL-7250 0.815% | HEK293 | HaCat -17.9% | KB-3-1 0.844% | NIH3T3 3.62%

C=C1CC2C3(C)C=CC(=O)OC(C)(C)C3CC(OC(C)=O)C2(C)C2C(=O)OC(C)C(=O)C12C (stereo not given)
inactive: CRL-7250 -1.41% | HEK293 -7.78% | HaCat | KB-3-1 1.96% | NIH3T3

COC(=O)C1=COC(OC2OC(CO)C(O)C(O)C2O)C2C(COC(=O)/C=C/c3ccc(O)c(O)c3)C(O)C(O)C12 (stereo not given)
inactive: CRL-7250 | HEK293 0.488% | HaCat | KB-3-1 | NIH3T3 2.28%

CC(=O)OC1CCC2(C)C(CCC3(C)C2CC=C2C4CC(C)(C)CCC4(C)CCC23C)C1(C)C(=O)O (stereo not given)
inactive: CRL-7250 -8.32% | HEK293 | HaCat -5.03% | KB-3-1 3% | NIH3T3 3.68%

C[C@H]1/C=C/C=C/C=C/C=C/C=C/[C@@H](O)[C@H](C(=O)O)[C@H](O)C[C@H](O)CCC[C@H](O)C[C@H](O)C[C@H](O)[C@@H](C)C(=O)O[C@@H]1C
inactive: CRL-7250 | HEK293 1.51% | HaCat 2.29% | KB-3-1 7.54% | NIH3T3

CCC1OC(=O)C(C)CC(C)C(=O)/C(C)=C/C(C)C(=O)/C=C/C1(C)O (stereo not given)
inactive: CRL-7250 | HEK293 -3.54% | HaCat | KB-3-1 8.38% | NIH3T3

O=C(O)CCc1ccc(NCc2cccc3c2CCCN3CCOc2ccccc2)cc1F
inactive: CRL-7250 0.539% | HEK293 0.703% | HaCat | KB-3-1 2.13% | NIH3T3

O=C(O)CCc1cc2ccoc2cc1O[C@@H]1O[C@H](CO)[C@@H](O)[C@H](O)[C@H]1O
inactive: CRL-7250 | HEK293 1.52% | HaCat 0.684% | KB-3-1 | NIH3T3

C[C@@H]1O[C@@H](O[C@H]2[C@H](OC(=O)[C@]34CCC(C)(C)C[C@H]3C3=CCC5[C@@]6(C)CC[C@H](O[C@@H]7O[C@H](CO[C@@H]8OC[C@H](O)[C@H](O)[C@H]8O[C@@H]8OC[C@@H](O)[C@H](O)[C@H]8O)[C@@H](O)[C@H](O)[C@H]7O)C(C)(C)C6CC[C@@]5(C)[C@]3(C)C[C@H]4O)O[C@H](CO)[C@@H](O)[C@@H]2O)[C@H](O[C@@H]2O[C@H](CO)[C@@H](O)[C@H](O)[C@H]2O)[C@H](O)[C@H]1O[C@@H]1OC[C@@H](O)[C@H](O[C@@H]2OC[C@@H](O)[C@H](O)[C@H]2O)[C@H]1O (stereo not given in full)
inactive: CRL-7250 0.998% | HEK293 5% | HaCat | KB-3-1 -0.626% | NIH3T3 -3.82%

C/C=C/C=C/C(=O)OC1CC/C=C/C(O)C(O)C(CCC)OC1=O (stereo not given)
inactive: CRL-7250 -18.3% | HEK293 4.94% | HaCat | KB-3-1 4.6% | NIH3T3

CC(O)/C=C/C1(O)C(C)C(O)C(O[C@@H]2O[C@H](CO)[C@@H](O)[C@H](O)[C@H]2O)CC1(C)C (stereo not given in full)
inactive: CRL-7250 -7.69% | HEK293 -15.2% | HaCat | KB-3-1 0.447% | NIH3T3

C[C@@H]1O[C@@H](O[C@H]2[C@@H]3C=CO[C@@H](O[C@@H]4O[C@H](CO)[C@@H](O)[C@H](O)[C@H]4O)[C@@H]3[C@@]3(CO)O[C@@H]23)[C@H](OC(=O)/C=C/c2ccc(O)cc2)[C@H](O)[C@H]1O
inactive: CRL-7250 -20.4% | HEK293 -82.6% | HaCat -0.452% | KB-3-1 -12.9% | NIH3T3
